For one assay, the system named is Hek293T. Briefly: Primary qHTS to identify gynecologic anti-cancer compounds using libraries of approved drugs and bioactive compounds (AID 1345084). Note: nearly all actives have a fitted effect of over 55% in size. The following applies: Gynecologic cancer cell panel viability, ATPlite luminescence, 48 h, control line for the selectivity index; series mostly up to 57.5 µM. The essentials: (§1)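 Cytotoxicity screen measuring ATP content by luciferase luminescence. Each compound is applied at five concentrations for 48 h at 37 C with 5% CO2.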
In general terms: qHTS replaces the single test concentration by a dilution series.

Another assay has as its system JEG-3. The description is as above. The following applies: Gynecologic cancer cell panel viability, ATPlite luminescence, 48 h; series mostly up to 57.5 µM. A digest of the protocol:
as §1
(In general: ATP-based viability assays read luminescence as a measure of living cells.)

The next assay relates to OV90. The assay is described as above. The following applies: Gynecologic cancer cell panel viability, ATPlite luminescence, 48 h; series mostly up to 57.5 µM. The essentials:
as §1

Another assay relates to PA-1. The assay is described as above. Conditions: Gynecologic cancer cell panel viability, ATPlite luminescence, 48 h; series mostly up to 57.5 µM. A digest of the protocol: as §1
The subject of another assay is Tov-21-G. The assay is described as above. The following applies: Gynecologic cancer cell panel viability, ATPlite luminescence, 48 h; series mostly up to 57.5 µM. A digest of the protocol:
as §1

A further assay deals with Tov112D. Described as above. The following applies: Gynecologic cancer cell panel viability, ATPlite luminescence, 48 h; series mostly up to 57.5 µM. A digest of the protocol:
as §1

Assay [1] can be described thus: Drug repurposing screens with cells derived from glioblastoma tumor samples (AID 1345199). Note: nearly all actives have a fitted effect of over 40% in size. Note: potency is the fitted concentration of half-maximal effect. The following applies: GBM patient neurospheres viability, ATP luminescence, 48 h. A digest of the protocol: (§2)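 Four patient lines of CD133+ GBM neurospheres were screened at several concentrations; hits were retested in those lines plus three slower-growing GBM lines, using 48-hour treatment and ATP-based viability.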

The subject of the next assay is SKOV3. Nature of the assay: Primary qHTS to identify gynecologic anti-cancer compounds using libraries of approved drugs and bioactive compounds (AID 1345084). Note: nearly all actives have a fitted effect of over 55% in size. Conditions: Gynecologic cancer cell panel viability, ATPlite luminescence, 48 h; series mostly up to 57.5 µM. The essentials:
as §1

For the next assay, the system named is astro. Nature of the assay: Drug repurposing screens with cells derived from glioblastoma tumor samples (AID 1345199). Note: nearly all actives have a fitted effect of over 40% in size. Note: potency is the fitted concentration of half-maximal effect. Conditions: viability, ATP luminescence, 48 h; series mostly up to 45.9 µM. The essentials:
as §2

Setting [2] is: at 20 µM (top of the series), tumour line C.
The mark [3] stands for this setting: at 21.2 µM (top of the series), tumour line B.
Setting [4] is: at 21.2 µM (top of the series), tumour line D.
[5] abbreviates: at 21.3 µM (top of the series), tumour line A.
The mark [6] stands for this setting: at 45.9 µM (top of the series), tumour line B.
The mark [7] stands for this setting: at 45.9 µM (top of the series), tumour line D.
[8] abbreviates: at 46 µM (top of the series), tumour line A.
[9] abbreviates: at 46.1 µM (top of the series), tumour line C.

Results filed as inconclusive are left out. A number with no mark means an inactive call. Calls of active or inactive are those of the source. Calls come from the whole dose curve; as a rule, active = well fitted curve in the direction sought with a large enough effect; inconclusive = small, poorly fitted or top-dose-only effect, or another doubt; inactive = no such curve, though single readings can be large; an effect the other way counts as inactive or inconclusive.
% is set by controls: 0 for no effect and ±100 for the full control effect.

Turning to `COc1cc(C)nc(-n2nc(C)cc2OC)n1`, the Potency entry with Hek293T, in the assay on JEG-3, with OV90, in the assay with PA-1, in the assay on Tov-21-G and in the assay on Tov112D was “inactive” throughout. For the same compound, the activity, negative = cell killing is 16.5% in [1] (setting [2]), 1.89% in assay [1] (setting [3]), -16% in [1] (setting [4]) and -15.4% in [1] (setting [5]).
Turning to `O=C(O)C(Cc1cc(I)c(O)c(I)c1)c1ccccc1` (stereo not drawn), the Potency result in the assay on Hek293T, with JEG-3, with OV90, with SKOV3, in the assay with Tov-21-G and in the assay on Tov112D was “inactive” each time. For the same compound, the activity, negative = cell killing in assay [1] (setting [6]) was 4.75%; in assay [1] (setting [7]), -5.57%; in assay [1] (setting [8]) it was -25.7%; in assay [1] (setting [9]) it was -25.5%.
Regarding `CCCCN=C(N)N=C(N)N`, the Potency result in the assay on Hek293T, in the assay with JEG-3, in the assay with OV90, with PA-1, in the assay on Tov-21-G and with Tov112D was “inactive” throughout. In the assay on astro, the Potency entry is “inactive”. Besides, the activity, negative = cell killing in assay [1] (setting [6]) is -13.5%; in [1] (setting [7]), -11%; in [1] (setting [9]), -8.24%.
With `CC[N+](C)(CC)CCOC(=O)C(O)(c1ccccc1)C1CCCCC1` (stereo not drawn), the Potency result with Hek293T, in the assay on JEG-3, in the assay on OV90, in the assay with PA-1, in the assay on Tov-21-G and in the assay on Tov112D was “inactive” in each case. Besides, the figures for the activity, negative = cell killing in assay [1] (setting [6]), in assay [1] (setting [7]) and in assay [1] (setting [9]) were 4.51%, -27.2% and -9.68%, respectively.
For the compound `Nc1ccc(C(=O)NCC(=O)O)cc1`, the Potency result in the assay on Hek293T, in the assay with JEG-3, in the assay with OV90, in the assay on PA-1, in the assay on Tov-21-G and in the assay on Tov112D was “inactive” in each case. For the same compound, the Potency result in the assay with astro was “inactive”. Also, the activity, negative = cell killing in [1] (setting [3]) is -7.61%; in assay [1] (setting [4]), -13.9%; in assay [1] (setting [5]), -13.3%.
With `O=C(Nc1cccc(C2=NCCN2)c1)Nc1cccc(C2=NCCN2)c1`, the Potency result in the assay on Hek293T, in the assay with JEG-3, in the assay on OV90, with PA-1, in the assay with Tov112D and in the assay with astro was “inactive” each time. In addition, the activity, negative = cell killing in [1] (setting [6]) is 7.96%; in assay [1] (setting [7]) it was -22.5%; in assay [1] (setting [8]), 2.01%; in assay [1] (setting [9]), -6.35%.
With `CN1CCN(C2=Nc3ccccc3Sc3ccc(Cl)cc32)CC1`, the Potency result with Hek293T, in the assay with JEG-3, in the assay with OV90, with SKOV3, with Tov-21-G and in the assay on Tov112D was “inactive” each time. In addition, in assay [1] (setting [9]), the activity, negative = cell killing is -6.22%. Also, the Potency in assay [1] (tumour line A) was 7.94 µM (active); in assay [1] (tumour line D), 17.8 µM (active).
Regarding `COc1cc(NS(=O)(=O)c2ccc(N)cc2)ncn1`, the Potency result in the assay with Hek293T, in the assay on JEG-3, with OV90, with PA-1, in the assay on Tov-21-G and in the assay on Tov112D was “inactive” throughout. Also, the Potency result in the assay with astro is “inactive”. For the same compound, the figures for the activity, negative = cell killing in assay [1] (setting [2]), in [1] (setting [3]) and in assay [1] (setting [4]) were 5.16%, 4.65% and -16.4%, respectively.
As to `CCCN(CCc1cccs1)[C@H]1CCc2c(O)cccc2C1`, the Potency entry with Hek293T, in the assay with JEG-3, in the assay on OV90, in the assay with PA-1, in the assay on Tov-21-G and in the assay on Tov112D was “inactive” each time.
For `CCc1oc2ccccc2c1C(=O)c1cc(Br)c(O)c(Br)c1`, the Potency entry in the assay with Hek293T, in the assay on JEG-3, with OV90, in the assay on PA-1, in the assay with Tov-21-G and in the assay on Tov112D was “inactive” each time. The figures for the activity, negative = cell killing in assay [1] (setting [8]) and in assay [1] (setting [9]) were -39.6% and -6.19%, respectively. Besides, the Potency is 35.5 µM (active) in assay [1] (tumour line D) and 28.2 µM (active) in the assay with astro.
Regarding `CC(=O)NCCCCCC(=O)O`, the Potency result with Hek293T, in the assay with JEG-3, with OV90, in the assay on PA-1, with Tov-21-G and with Tov112D was “inactive” each time. Also, the Potency entry with astro was “inactive”. The activity, negative = cell killing in assay [1] (setting [6]) was -15.6%; in [1] (setting [7]), -10%; in assay [1] (setting [8]), -23.3%; in assay [1] (setting [9]), -20.2%.
On to `CC(C)(C)NC[C@H](O)COc1cccc2c1CCCC2=O`, for which the Potency result in the assay with Hek293T, with JEG-3, with OV90, with PA-1, with Tov-21-G and in the assay on Tov112D was “inactive” throughout. Moreover, in the assay on astro, the Potency entry is “inactive”. Further, the activity, negative = cell killing in [1] (setting [2]) is 5.11%; in assay [1] (setting [3]) it was -13.9%; in assay [1] (setting [4]), -6.37%; in [1] (setting [5]) it was -24.3%.
`CC(C)NCC(O)c1ccc2ccccc2c1` (stereo not drawn): the Potency entry in the assay on Hek293T, with JEG-3, in the assay on OV90, with PA-1, with Tov-21-G and with Tov112D was “inactive” each time. Moreover, the activity, negative = cell killing in [1] (setting [6]) was -12.4%; in assay [1] (setting [7]), -5.15%; in assay [1] (setting [9]) it was -5.59%.
Turning to `Cc1cc(C)cc(OCC2CNC(=O)O2)c1` (stereo not drawn), the Potency entry in the assay with Hek293T, in the assay on JEG-3, with OV90, in the assay with PA-1, in the assay with Tov-21-G and in the assay on Tov112D was “inactive” in each case. Further, the activity, negative = cell killing in assay [1] (setting [6]) was 0.397%; in [1] (setting [7]), -17.2%; in assay [1] (setting [8]), -25.9%; in assay [1] (setting [9]) it was 3.04%.
As for `CC(=O)NC(=O)c1ccccc1O`, the Potency entry in the assay with Hek293T, in the assay on JEG-3, in the assay with OV90, in the assay with PA-1, in the assay with Tov-21-G and in the assay with Tov112D was “inactive” in each case. Further, in the assay on astro, the Potency entry is “inactive”. The activity, negative = cell killing in assay [1] (setting [6]) was -6.43%; in assay [1] (setting [7]), -8.37%; in assay [1] (setting [8]) it was -24.9%; in assay [1] (setting [9]), -17.7%.
On to `NS(=O)(=O)c1cc(C(=O)O)cc(N2CCCC2)c1Oc1ccccc1`, for which the Potency result with Hek293T, in the assay on JEG-3, in the assay with OV90, with PA-1, with Tov-21-G and in the assay on Tov112D was “inactive” in each case. Further, the Potency result in the assay with astro was “inactive”. Moreover, the activity, negative = cell killing is 0.209% in assay [1] (setting [2]), -9.72% in assay [1] (setting [3]), -3.36% in assay [1] (setting [4]) and -12.4% in assay [1] (setting [5]).
Turning to `Nc1ccc(S(=O)(=O)NCc2ccccc2)cc1`, the Potency entry with Hek293T, with JEG-3, with OV90, in the assay on PA-1, with Tov-21-G and in the assay with Tov112D was “inactive” each time. Also, the activity, negative = cell killing in [1] (setting [6]) is 0.545%; in assay [1] (setting [7]), -1.8%; in [1] (setting [9]), -10.5%.
For `O=C(O)Cc1csc(-c2ccc(Cl)cc2)n1`, the Potency entry with Hek293T, in the assay on JEG-3, with OV90, in the assay with PA-1, in the assay with Tov-21-G and with Tov112D was “inactive” in each case. Also, the Potency entry in the assay on astro was “inactive”. In addition, the activity, negative = cell killing in assay [1] (setting [6]) was -6.84%; in assay [1] (setting [7]), 8.21%; in [1] (setting [8]), -20.7%; in [1] (setting [9]), -23.2%.
Turning to `Cc1cccc(C)c1NC(=O)CN1CCCCCC1`, the Potency result in the assay with Hek293T, with JEG-3, in the assay on OV90, in the assay with PA-1, in the assay with Tov-21-G and in the assay on Tov112D was “inactive” in each case. Also, the Potency entry in the assay with astro is “inactive”. In addition, the results for the activity, negative = cell killing in assay [1] (setting [6]), in assay [1] (setting [7]) and in assay [1] (setting [9]) were -3.5%, -16.9% and -16.8%, respectively. For the same compound, the Potency in assay [1] (tumour line A) is 35.5 µM (active).

The values are drawn from PubChem BioAssay (NCATS).
